# Test results taken from PubChem BioAssay AID743315 (Broad Institute, 2014).
# Entries with a potency or affinity are not part of this list. Active and inactive are the calls of the source.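 The calls were made as follows: active = cell killing, with a fitted active concentration at or below twice the top valid dose tested; inconclusive = flat curve with moderate cell loss, or an unreliable fit; inactive = effect in the rising direction, plus the rest.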
# Experiment: HEK293T cell cytotoxicity, dose response, cytotoxicity control, plate reader, dry powder, set 10 (AID 743315)
# Details: HEK293T viability, CellTiter-Glo ATP luminescence, 72 h; series mostly up to 26 µM
row,Structure (SMILES),outcome
1,Cc1ccc(C(C)C)c(OCCn2c(=S)[nH]c3cccc(C)c32)c1,inactive
2,S=c1[nH]c2cc(Cl)ccc2n1CCOc1ccccc1,inactive
3,Cc1cccc(OCCn2c(=S)[nH]c3ccccc32)c1,inactive
4,COc1ccc(OCCn2c(=S)[nH]c3ccccc32)cc1,inactive
5,Cc1ccc(C(C)C)c(OCCn2c(=S)[nH]c3ccc(F)cc32)c1,inactive
6,O=c1[nH]c2ccccc2n1CCOc1ccccc1,inactive
7,COCc1nc2ccccc2n1CCOc1ccc(C(C)(C)C)cc1,inactive
8,Fc1ccc2[nH]c(=S)n(CCOc3ccccc3)c2c1,inactive
9,Fc1ccc2c(c1)[nH]c(=S)n2CCOc1ccccc1,inactive
10,Cc1ccc(OCCn2cnc3ccccc32)cc1,inactive
11,Cc1ccc(C(C)C)c(OCCn2c(=S)[nH]c3cc(F)ccc32)c1,inactive
12,Fc1cccc2c1[nH]c(=S)n2CCOc1ccccc1,inactive
13,CCOc1ccc(OCCn2c(=S)[nH]c3ccccc32)cc1,inactive
14,CC(C)c1ccccc1OCCn1c(=S)[nH]c2ccccc21,inactive
15,CC(C)(C)c1ccc(OCCn2c(=S)[nH]c3ccccc32)cc1,inactive
16,Cc1ccc(C(C)C)c(OCCn2c(CO)nc3ccccc32)c1,inactive
17,Cc1cccc(OCCn2c(=S)[nH]c3ccccc32)c1C,inactive
18,CC(C)c1ccccc1NCCn1c(=S)[nH]c2ccccc21,inactive
19,c1ccc(OCCn2cnc3ccccc32)cc1,inactive
20,S=c1[nH]c2cccc(Cl)c2n1CCOc1ccccc1,inactive
21,Cc1ccc(C(C)C)c(OCCn2c(=S)[nH]c3ccccc32)c1,inactive
22,Cc1ccc(C(C)C)c(OCCn2c(=S)[nH]c3ccc(Cl)cc32)c1,inactive
23,Cc1ccc(OCCn2cnc3ccccc32)c(C(C)C)c1,inactive
24,CC(C)(C)c1ccccc1OCCn1c(=S)[nH]c2ccccc21,inactive
